The target in experiment [1] is Acetylcholinesterase (Homo sapiens) (UniProt P22303). Briefly: Acetylcholinesterase (AChE) small molecule antagonists: colormetric cell-based qHTS assay (AID 1347395). Further: nearly all actives have a fitted effect of over 30% in size. The procedure, abridged: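 Colorimetric read-out: DTNB detects thiocholine released when cellular AChE in SH-SY5Y cells hydrolyses acetylthiocholine. Cells attached overnight, received compound for 30 min at 37 C, then substrate mix for 90 min at 37 C.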

For experiment [2] the target is unchanged. Briefly: Acetylcholinesterase (AChE) small molecule antagonists: enzyme-based qHTS assay (AID 1347397). Further: nearly all actives have a fitted effect of over 55% in size. To be noted: Potency: AChE enzyme activity inhibition; outcome: AChE enzyme activity inhibition. The procedure, abridged: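 In this quantitative HTS, compounds from the Tox21 10K collection were preincubated 30 min at ambient temperature with recombinant human AChE dispensed at 50 mU/mL. Hydrolysis of acetylthiocholine was then followed for 10 min by DTNB colour development.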

Experiment [3] shares this target. Briefly: Acetylcholinesterase (AChE) small molecule antagonists: fluorescence cell-based qHTS assay (AID 1347398). Further: nearly all actives have a fitted effect of over 50% in size. To be noted: Potency: AChE activity; outcome: AChE activity. The procedure, abridged: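 Cells (SH-SY5Y) attached overnight, were dosed with compound or DMSO vehicle for 30 min at 37 C, and then incubated 40 min at room temperature with acetylthiocholine and Thiolite Green; green fluorescence indexed AChE activity.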
For orientation: qHTS replaces the single test concentration by a dilution series.

For experiment [4] the target is unchanged. Briefly: Acetylcholinesterase (AChE) small molecule antagonists: enzyme-based qHTS assay with human liver microsomes (AID 1347399). Further: nearly all actives have a fitted effect of over 60% in size. The settings on record: Potency: qHTS inhibition; outcome: qHTS inhibition. The procedure, abridged: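 Recombinant human AChE (50 mU/mL in the enzyme mix) and human liver microsomes (0.25 mg/mL final) were preincubated with compound and NADPH (0.25 mg/mL final) for 30 min at 37 C. Acetylthiocholine/DTNB was then added; thiocholine was read colorimetrically after 10 min at room temperature.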

Values without a mark were called inactive. Records with an inconclusive call do not appear. Active and inactive are the calls of the source. The call rests on the fitted dose curve.
On the % scale 0 is the no-effect control and ±100 the full control effect; potency means the concentration at half of the fitted maximal effect.

Chain of Acetylcholinesterase (Homo sapiens) (P22303 whole entry, looked up): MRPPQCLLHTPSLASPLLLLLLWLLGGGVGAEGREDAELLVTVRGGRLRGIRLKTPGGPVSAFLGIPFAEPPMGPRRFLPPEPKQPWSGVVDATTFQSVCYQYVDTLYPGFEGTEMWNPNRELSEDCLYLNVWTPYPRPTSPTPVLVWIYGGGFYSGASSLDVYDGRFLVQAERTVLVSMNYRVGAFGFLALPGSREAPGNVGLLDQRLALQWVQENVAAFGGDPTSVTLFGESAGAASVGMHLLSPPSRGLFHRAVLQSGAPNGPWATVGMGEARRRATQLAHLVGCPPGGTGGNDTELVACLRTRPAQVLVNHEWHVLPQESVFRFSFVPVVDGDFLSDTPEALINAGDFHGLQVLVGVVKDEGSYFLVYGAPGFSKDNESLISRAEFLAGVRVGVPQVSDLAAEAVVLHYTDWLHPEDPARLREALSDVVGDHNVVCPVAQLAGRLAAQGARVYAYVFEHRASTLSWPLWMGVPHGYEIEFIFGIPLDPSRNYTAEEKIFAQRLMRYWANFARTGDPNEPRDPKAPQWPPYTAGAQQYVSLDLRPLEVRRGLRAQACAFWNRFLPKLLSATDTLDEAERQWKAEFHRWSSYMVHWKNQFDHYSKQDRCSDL

As to `CC(C)O`, the Potency result in experiment [1], in experiment [2], in experiment [3] and in experiment [4] was “inactive” each time.
In the case of `C[C@@H](O)[C@H]1C(=O)N2C(C(=O)O)=C([C@H]3CCCO3)S[C@H]12`, the Potency entry in experiment [1], in experiment [2], in experiment [3] and in experiment [4] was “inactive” in each case.
As to `C=CC(OCC)OCC`, the Potency result in experiment [1], in experiment [2], in experiment [3] and in experiment [4] was “inactive” throughout.
In the case of `COc1cc(OC)cc(OC)c1`, the Potency result in experiment [1], in experiment [2], in experiment [3] and in experiment [4] was “inactive” throughout.
Regarding `NC(=S)N/N=C/c1cccnc1`, the Potency result in experiment [1], in experiment [2], in experiment [3] and in experiment [4] was “inactive” each time.
Regarding `O=C(O)c1cc(Cl)cc([N+](=O)[O-])c1Cl`, the Potency result in experiment [1], in experiment [2], in experiment [3] and in experiment [4] was “inactive” in each case.
For `O=c1c(-c2ccccc2)c1-c1ccccc1`, the Potency result in experiment [1], in experiment [2], in experiment [3] and in experiment [4] was “inactive” in each case.
In the case of `CO[C@@H]1COCC[C@@H]1N[C@@H]1CC[C@@](C(=O)N2CCc3ncc(C(F)(F)F)cc3C2)(C(C)C)C1`, the Potency result in experiment [1], in experiment [2], in experiment [3] and in experiment [4] was “inactive” each time.
As to `CCCCCCCCCI`, the Potency entry in experiment [1], in experiment [2], in experiment [3] and in experiment [4] was “inactive” each time.
As for `CCN(CC)C(C)=O`, the Potency result in experiment [1], in experiment [2], in experiment [3] and in experiment [4] was “inactive” each time.
As to `CCCCOCCOC(=O)COc1ccc(Cl)cc1Cl`, the Potency entry in experiment [1], in experiment [2], in experiment [3] and in experiment [4] was “inactive” throughout.
In the case of `CCCCCCCCCCCCCCCCCl`, the activity, negative = inhibition in experiment [1] is 0.0979% [at 23.6 µM]. Moreover, the values for the activity change, negative = inhibition in experiment [2], in experiment [3] and in experiment [4] were 0.4% [at 23.6 µM], -0.0126% [at 23.8 µM] and 2.03% [at 23.6 µM], respectively.
In the case of `C=C1CC[C@H]2O[C@]2(C)CC[C@@H]2[C@@H]1CC2(C)C`, the Potency result in experiment [1], in experiment [2], in experiment [3] and in experiment [4] was “inactive” in each case.
`Cc1cnc(NS(=O)(=O)c2ccc(N)cc2)nc1`: the Potency result in experiment [1], in experiment [2], in experiment [3] and in experiment [4] was “inactive” each time.
Regarding `CC(=O)c1cc(C)oc1C`, the Potency result in experiment [1], in experiment [2], in experiment [3] and in experiment [4] was “inactive” throughout.
Turning to `OCCc1ccncc1`, the Potency result in experiment [1], in experiment [2], in experiment [3] and in experiment [4] was “inactive” each time.
On to `CC(=O)CCC1=C(C)CCCC1(C)C`, for which the Potency result in experiment [1], in experiment [2], in experiment [3] and in experiment [4] was “inactive” each time.
As to `C#CC(O)C(CC)CCCC` (stereo not given), the Potency result in experiment [1], in experiment [2], in experiment [3] and in experiment [4] was “inactive” in each case.
Take `Cc1ccc(Cl)c(OCC(O)CNC(C)(C)C)c1` (stereo not given): the Potency entry in experiment [1], in experiment [2], in experiment [3] and in experiment [4] was “inactive” each time.
Regarding `CCN(CC)CCOc1ccc2c(c1)C(=O)c1cc(OCCN(CC)CC)ccc1-2`, the Potency in experiment [1] is 0.776 µM (active); in experiment [2], 1.55 µM (active); in experiment [3], 0.55 µM (active); in experiment [4], 5.49 µM (active).
Turning to `C=CCCCCCCCCC(=O)OCCCC`, the Potency entry in experiment [1], in experiment [2], in experiment [3] and in experiment [4] was “inactive” each time.
On to `CC(C)C1CCC(O)CC1` (stereo not given), for which the Potency result in experiment [1], in experiment [2], in experiment [3] and in experiment [4] was “inactive” throughout.
As for `Cc1oc2c(NC(=O)c3c(Cl)cccc3Cl)cccc2c1C(C)(C)O`, the Potency entry in experiment [1], in experiment [2], in experiment [3] and in experiment [4] was “inactive” in each case.
As for `Cc1cc2c(cc1CC(=O)c1sccc1S(=O)(=O)Nc1onc(C)c1Cl)OCO2`, the Potency entry in experiment [1], in experiment [2], in experiment [3] and in experiment [4] was “inactive” in each case.
As for `C[C@H](O)C(=O)Nc1c(I)c(C(=O)NC(CO)CO)c(I)c(C(=O)NC(CO)CO)c1I`, the Potency result in experiment [1], in experiment [2], in experiment [3] and in experiment [4] was “inactive” throughout.
With `CC[C@H]1CC[C@H](NCc2cc3c(cc2OC)[C@H]2C[C@H]2C(=O)N3C)[C@H](c2ccccc2)N1`, the figures for the Potency in experiment [1] and in experiment [3] were 31.7 µM (active) and 35.6 µM (active), respectively. The Potency result in experiment [2] and in experiment [4] was “inactive” in each case.
As to `CCCOC(OCCC)OCCC`, the Potency entry in experiment [1], in experiment [2], in experiment [3] and in experiment [4] was “inactive” throughout.
Turning to `C=CCCCC`, the Potency entry in experiment [1], in experiment [2], in experiment [3] and in experiment [4] was “inactive” in each case.
For `C/C=C(/C(=C/C)c1ccc(OC(C)=O)cc1)c1ccc(OC(C)=O)cc1`, the Potency entry in experiment [1], in experiment [2], in experiment [3] and in experiment [4] was “inactive” throughout.
Regarding `CC/C=C\CCCCO`, the Potency entry in experiment [1], in experiment [2], in experiment [3] and in experiment [4] was “inactive” in each case.
Take `CC(=O)N(c1onc(C)c1C)S(=O)(=O)c1ccc(N)cc1`: the Potency result in experiment [1], in experiment [2], in experiment [3] and in experiment [4] was “inactive” in each case.
Turning to `CC(C)Cn1cnc2c(N)nc3ccccc3c21`, in experiment [1], the activity, negative = inhibition is -1.3% [at 23.6 µM]. The activity change, negative = inhibition in experiment [2] was -0.415% [at 23.6 µM]; in experiment [3], -8.86% [at 23.8 µM]; in experiment [4] it was 1.68% [at 23.6 µM].
Regarding `CCCCCCOC(=O)CC`, the Potency entry in experiment [1], in experiment [2], in experiment [3] and in experiment [4] was “inactive” each time.
As to `CCCCCCCCCCCCC1CO1` (stereo not given), the Potency result in experiment [1], in experiment [2], in experiment [3] and in experiment [4] was “inactive” throughout.
Consider `CCc1cccc(C)c1`, for which the Potency result in experiment [1], in experiment [2], in experiment [3] and in experiment [4] was “inactive” each time.
`Cc1cccc(C)n1`: the Potency result in experiment [1], in experiment [2], in experiment [3] and in experiment [4] was “inactive” in each case.
`C=CC(=O)OCC1CCCO1` (stereo not given): the Potency entry in experiment [1], in experiment [2], in experiment [3] and in experiment [4] was “inactive” in each case.
With `CCOC(=O)CC#N`, the Potency result in experiment [1], in experiment [2], in experiment [3] and in experiment [4] was “inactive” throughout.
Turning to `Cc1ccccc1S`, the Potency entry in experiment [1], in experiment [2], in experiment [3] and in experiment [4] was “inactive” throughout.
`CCCCCCCCCCCCCCCC(=O)OC/C=C(C)/C=C/C=C(C)/C=C/C1=C(C)CCCC1(C)C`: the Potency entry in experiment [1], in experiment [2], in experiment [3] and in experiment [4] was “inactive” throughout.
In the case of `OCc1ccccn1`, the Potency result in experiment [1], in experiment [2], in experiment [3] and in experiment [4] was “inactive” in each case.
Take `C=C(C)C(=O)OCC`: the Potency entry in experiment [1], in experiment [2], in experiment [3] and in experiment [4] was “inactive” in each case.
For `CC(C)=C1CC[C@@H](C)CC1=O`, the Potency entry in experiment [1], in experiment [2], in experiment [3] and in experiment [4] was “inactive” throughout.
With `O=CCCc1ccccc1`, the Potency entry in experiment [1], in experiment [2], in experiment [3] and in experiment [4] was “inactive” each time.
Turning to `CCC(C)N(C)C(=O)c1cc2ccccc2c(-c2ccccc2Cl)n1` (stereo not given), the Potency entry in experiment [1], in experiment [2], in experiment [3] and in experiment [4] was “inactive” each time.

The record behind these values is PubChem BioAssay (Tox21).
